Rows were chosen to be rich in hits. Some 12% of all compounds tested hit in one or more screens of this group.
PLK1 PBD block: qHTS for Inhibitors of PLK1-PDB (polo-like kinase 1 - polo-box domain): Primary Screen; Plk1 PBD binding of FITC phosphopeptide, fluorescence polarization; Potency, µM, for inactives: max response, negative = inhibition, most hits filed as inhibitors; 2.8% of 360,000 active; AID 720504, 2013; further: series mostly up to about 57 µM; nearly all actives have a fitted effect of over 65% in size
Target sequence (P53350 whole entry, looked up, the tested form may be a part): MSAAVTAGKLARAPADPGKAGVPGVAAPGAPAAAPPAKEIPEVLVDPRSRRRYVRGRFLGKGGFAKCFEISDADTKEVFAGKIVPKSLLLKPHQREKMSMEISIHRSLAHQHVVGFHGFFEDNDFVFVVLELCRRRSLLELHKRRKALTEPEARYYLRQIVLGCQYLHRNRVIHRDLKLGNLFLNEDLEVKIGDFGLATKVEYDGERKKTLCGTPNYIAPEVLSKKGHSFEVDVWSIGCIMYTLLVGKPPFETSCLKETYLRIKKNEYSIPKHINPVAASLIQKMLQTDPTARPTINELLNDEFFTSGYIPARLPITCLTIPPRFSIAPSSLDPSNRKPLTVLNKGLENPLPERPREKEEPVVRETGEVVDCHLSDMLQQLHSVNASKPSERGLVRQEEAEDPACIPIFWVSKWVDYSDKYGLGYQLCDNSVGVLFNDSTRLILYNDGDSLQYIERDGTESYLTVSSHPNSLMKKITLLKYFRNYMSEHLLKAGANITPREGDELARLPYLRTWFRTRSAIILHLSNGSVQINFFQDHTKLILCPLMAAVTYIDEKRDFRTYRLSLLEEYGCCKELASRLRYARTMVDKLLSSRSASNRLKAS
Sfp inh: qHTS Assay for Inhibitors of Bacillus subtilis Sfp phosphopantetheinyl transferase (PPTase); Biochemical Sfp PPTase activity, qHTS; 4'-phosphopantetheinyl transferase ffp (Bacillus subtilis), Q9F4F7; Potency, µM, for the others: largest response in the series, negative = inhibition, most hits filed as inhibitors; 3.5% of 310,000 active; AID 1490, 2009;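 further: the enzyme is Sfp with the accession as filed and its product quenches rhodamine fluorescence; 0% = enzyme reaction without inhibitor and -100% = no enzyme wells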
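Compounds were incubated with enzyme (final 15 nM) for 15 min at room temperature before substrate addition started the reaction. Fluorescence at 525 nm excitation, 598 nm emission was recorded immediately and after 30 minutes.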
ALDH1A1 block: qHTS Assay for Inhibitors of Aldehyde Dehydrogenase 1 (ALDH1A1). Aldehyde dehydrogenase 1A1 (Homo sapiens), P00352. Purified ALDH1A1, NADH fluorescence, propionaldehyde substrate. Potency, µM (doses to about 75.3 µM), without a hit: at the highest dose activity, negative = inhibition, usual class: inhibitors. 7.3% of 220,000 active. AID 1030, 2008; active means well fitted inhibition curve with a large enough effect, not every such curve was filed as active; inconclusive means small, poorly fitted or top-dose-only effect, or another doubt; inactive means no such curve, though single readings can be large or run the other way;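 further: plate controls were no enzyme wells and a reference inhibitor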
Gal4-VP16 FLuc: VP16 counterscreen qHTS for inhibitors of ROR gamma transcriptional activity; Drosophila S2 Gal4-VP16 UAS-luciferase, luminescence, 20 h; Potency, µM (titrated, usually from 53.6 µM), for inactives: at the top dose activity, negative = inhibition, usual class: inhibitors; 3.5% of 310,000 active; AID 2546, 2010;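 further: Gal4-VP16 expression switched on by copper sulfate through the metallothionein promoter; nearly all actives have a fitted effect of over 50% in size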
RORg inh: qHTS for inhibitors of ROR gamma transcriptional activity; 5.4% of 310,000 active; Potency, µM (series often up to 53.6 µM), inactives show top-dose activity change, negative = inhibition, actives largely listed as inhibitors; AID 2551, 2010; Drosophila S2 Gal4-RORgamma UAS-luciferase reporter, 20 h; further: nearly all actives have a fitted effect of over 60% in size
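Compounds are pin-transferred onto Drosophila Schneider cells expressing a copper-inducible Gal4–ROR gamma transactivation domain fusion. After 1 hr, copper sulfate is added to 700 uM final; luciferase is read 20 hr later.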
An asterisk follows results filed as active; ? = inconclusive; nt = not tested or not shown; [ ] = remark or other dose. Unless noted, the call rests on the fitted dose curve; in most records, active means well fitted curve in the direction sought with a large enough effect; inconclusive means small, poorly fitted or top-dose-only effect, or another doubt; inactive means no such curve, though single readings can be large; an effect the other way counts as inactive or inconclusive. Unless noted, on the % scale 0 is the no-effect control and ±100 the full control effect; potency means the concentration at half of the fitted maximal effect.

SMILES	PLK1 PBD block	Sfp inh	ALDH1A1 block	Gal4-VP16 FLuc	RORg inh
Cc1ccc(O)c(C(=O)c2cc(C#N)c(=O)n(-c3nccs3)c2)c1	-15%	50µM*	8.9µM*	-12%	?
CC(C)(C)c1ccc(OCC(=O)N/N=C/C2CC=CCC2)cc1 (centres undefined)	0%	?	32µM*	1%	?
Cc1csc(NC(=O)c2ccccc2C(=O)O)n1	-5%	-15%	8%	5%	12%
COc1ccc(/C(C)=N/N=C2/NC(=O)CC(C(=O)O)S2)cc1 (centres undefined)	12µM*	5%	-3%	5%	-7%
O=C(CSc1nnc(NC(=O)C2CC(=O)N(c3ccccc3)C2)s1)NCc1ccco1 (centres undefined)	-27%	-21%	nt	3%	-2%
c1ccc(CNc2nnnn2-c2ccccc2)cc1	4%	6%	40µM*	-13%	?
Cc1cc(NC(=O)c2cc(-c3ccccn3)nc3c(Cl)cccc23)no1	-1%	-4%	nt	-16%	?
COc1ccc(/C=C2\N=C3CCCCCN3C2=O)cc1OC	-9%	11%	14µM*	12%	21%
CCCCCCCCCCCCC[N+](C)(C)Cc1ccccc1	nt	-88%	-13%	8.9µM*	?
Cc1ccc(OCc2nc3ccccc3n2C(C(=O)NC(C)(C)C)c2ccncc2)cc1 (centres undefined)	-11%	nt	nt	nt	nt
CCCOc1ncnc2c1[nH]c1ccc(OC)cc12	4%	2%	?	-10%	-12%
S=C(N/N=C/c1ccc(Cl)c(Cl)c1)Nc1ccccc1Cl	-19%	-16%	6%	0.79µM*	0.32µM*
O=C(CC1(O)C(=O)Nc2ccccc21)c1ccccc1O (centres undefined)	-7%	19%	-12%	11%	34%
O=C1NC(=Nc2ccccc2)S/C1=C\c1ccccc1	4%	17%	nt	-6%	?
CCn1c(COc2ccc(C)cc2)nnc1SCc1nc2ccccc2[nH]1	2%	-1%	-9%	?	13µM*
Cc1cc(C)cc(-n2c(C)cc(C(=S)N3CCOCC3)c2C)c1	19µM*	?	-11%	16µM*	3.2µM*
CN(C)Cc1csc(NC(=O)Nc2ccccc2C(C)(C)C)n1	-4%	nt	nt	nt	nt
CCCOC(=S)Nc1ccccc1	-8%	15%	12%	-20%	11µM*
CN(C)c1ccc(-c2ccc3ncnc(-n4ccnc4)c3c2)cc1	nt	-22%	?	13µM*	7.1µM*
COc1ccc(N=C2SC(CC(=O)Nc3ccccc3)C(=O)N2Cc2ccco2)cc1 (centres undefined)	-4%	30%	?	2%	?
COC(=O)c1ccc(NC(=O)CSCC(=O)OCC(=O)c2ccc(Br)cc2)cc1	-17%	-9%	22µM*	3%	-21%
O=C(CSc1nnc(NC(=O)c2c(F)cccc2F)s1)Nc1ccc(F)cc1	-11%	19%	4%	-7%	-40%
S=C(Nc1ccc(Br)cc1Cl)Nn1cnnc1	9.5µM*	22µM*	7.9µM*	3%	?
COc1ccc(C)c2sc(NC(=O)c3cccc(N4C(=O)CCC4=O)c3)nc12	-6%	8%	nt	-1%	46%
COc1ccccc1C(=O)N1CCCC(C)(C(=O)NS(=O)(=O)C2CC2)C1 (centres undefined)	-4%	nt	nt	nt	nt
COc1ccc(OCC(=O)Nc2cc(OC)ccc2N2CCCCC2)cc1	?	-13%	nt	?	?
CC(/C=N/n1c(-c2ccccc2)n[nH]c1=S)=C\c1ccco1	-28%	?	?	7.1µM*	?
COc1cc(C=C2C(=O)OC(C)(C)OC2=O)ccc1OCC(=O)Nc1ccccc1	19µM*	18%	?	-16%	1%
CCN1CCN(C(=S)NC(=O)c2cccs2)CC1	-2%	-24%	nt	?	6.3µM*

Screening data from PubChem.
